Source: PubChem BioAssay (National Center for Advancing Translational Sciences (NCATS))
KB-3-1 cytotox = KB-3-1 parental cell cytotoxicity; 1.4% of 400,000 active; KB-3-1 viability, CellTiter-Glo ATP luminescence, 72 h; AID 1347075; Potency, µM (series often up to 46.1 µM), most hits filed as cytotoxic; also: % is scaled to controls: 0 for no effect and ±100 for the full control effect; nearly all actives have a fitted effect of over 60% in size
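Cytotoxicity in the drug-sensitive parental line KB-3-1 was scored as loss of CellTiter-Glo luminescence following 72 h incubation with compound. Values come from curve fitting of normalized concentration-response data.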
HT1080 IDH1KD tx = HT-1080 IDH1 knockdown cell toxicity (counter line); HT-1080 IDH1 knockdown viability, ATP luminescence, 48 h; Potency, µM (top dose mostly 46.1 µM), inactives show top-dose activity, negative = toxicity, most hits filed as cytotoxic; 2% of 360,000 active; AID 686971;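 also: 0% = DMSO wells and -100% = cell-free medium wells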
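Knockdown cells (IDH1KD HT-1080) received compounds 2 h after plating at 750 cells/well and were kept 48 h at 37 °C in 5% FBS RPMI. A CellTiter-Glo luminescence read gave % activity for curve fitting.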
SW480 rerep = inducers of DNA re-replication in SW480 colon cancer cells; SW480 DNA re-replication, Hoechst DNA content imaging, 48 h; Potency, µM (series often up to 46.1 µM), inactives show at the highest dose re-replication activation, usual class: activators; 1.8% of 340,000 active; also: % of control where 0% means no effect; nearly all actives have a fitted effect of over 55% in size
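Quantitative HTS format with DMSO vehicle controls; 48 hr drug incubation at 37 C, then 40 min Hoechst staining and scanning imager measurement at 405 nm excitation.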
MCF10A rerep = inducers of DNA re-replication in MCF 10A breast cells; MCF 10A DNA re-replication, Hoechst nuclear intensity, 48 h; Potency, µM (series often up to 46.1 µM), for the others: top-dose activity, positive = re-replication, actives largely listed as activators; 2.9% of 350,000 active; also: % of control where 0% means no effect; nearly all actives have a fitted effect of over 50% in size
KB-V1 MDR tox = kills drug-selected multidrug resistant KB-V1 cells; KB-V1 MDR cells viability, CellTiter-Glo, 72 h; Potency, µM (series often up to 46.1 µM), usual class: cytotoxic; 3.4% of 400,000 active; AID 1347076; also: % is scaled to controls: 0 for no effect and ±100 for the full control effect; nearly all actives have a fitted effect of over 60% in size
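Potencies derive from concentration-effect curves fitted to normalized luminescence (CellTiter-Glo) of KB-V1 cells treated for 72 h at 37 degrees C in phenol-red-free DMEM containing 10% FBS.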
HT1080-NT tox = kills 2HG-producing HT-1080-NT fibrosarcoma cells; AID 686970; 1.6% of 360,000 active; HT-1080-NT fibrosarcoma viability, CellTiter-Glo ATP luminescence, 48 h; Potency, µM (doses to about 46.1 µM), without a hit: at the highest dose activity, negative = less viability, hits mostly cytotoxic;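 also: NT is the 2HG producing partner of a matched IDH1 knockdown line; 0% = DMSO-treated cells and -100% = media-only wells without cells; nearly all actives have a fitted effect of over 55% in size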
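Luminescent CellTiter-Glo readout after 48 hours of compound exposure at 37 degrees C defined viability of HT-1080-NT cells. Activity was normalized to DMSO wells and cell-free media wells; concentration-response curves were fitted and assigned curve classes.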
* hit, by the source's call; i = inactive; ? = inconclusive; · = no result given; [ ] = dose if it differs, or a comment. Sampled rows, rich in hits. Any-hit rate of the full collection: about 8%. Calls follow the shape of the dose curve; as a rule, active = well fitted curve in the direction sought with a large enough effect; inconclusive = small, poorly fitted or top-dose-only effect, or another doubt; inactive = no such curve, though single readings can be large; an effect the other way counts as inactive or inconclusive. Potency is read from the fitted curve at half-maximal effect.

SMILES	KB-3-1 cytotox	HT1080 IDH1KD tx	SW480 rerep	MCF10A rerep	KB-V1 MDR tox	HT1080-NT tox
CN(C)c1ccc(/C=C/c2ccc3cc(N(C)C)ccc3n2)cc1	i	·	·	·	?	·
O=S(=O)(c1cccc2nsnc12)N1CCOCC1	i	8%	-11%[9.22 µM]	-2%	i	14%
Cc1cccc(NC(=O)CSc2nsc(SCC(=O)Nc3cccc(C)c3)c2C#N)c1	i	2%	-104%	-1%	i	-17%
Nc1ccc2nc(N3CCOCC3)sc2c1	i	-1%	0%	-1%	i	-5%
CCOCCCNC(=O)c1cc2c(-c3ccc(Cl)cc3)nn(C)c2s1	i	?	18%	9%	i	-1%
O=C1NC(=O)/C(=C/c2ccc(N3CCOCC3)o2)N1	i	20%	-11%	5%	i	6%
Cc1cccc(N2CCN(C3C(=O)Nc4ccccc4-n4nnnc43)CC2)c1C (configuration not stated)	?	10µM*	·	·	?	?
COc1ccc2c(c1)sc1nc(-c3ccccc3)cn12	2.3µM*	4.6µM*	?	?	?	2.6µM*
Cc1cc(CC(C)C)n(-c2nc3ccccc3c(=O)n2OCc2ccccc2)n1	?	-14%	4%	27%	9.2µM*	-13%
COc1ccc(Nc2c3c(nc4ccc(C)cc24)CCC3)cc1	i	-29%	-7%	-4%	i	-25%
Cc1ccccc1NC(=O)Cn1cnc2c(oc3ccccc32)c1=O	i	4%	2%	3%	18µM*	1%
COC(=O)c1cc(-c2ccc(Br)cc2)c2c(=O)[nH]c(=O)n(C)c2n1	i	-20%	0%	-1%	i	-3%
COC(=O)c1cc(Cc2ccc(N)c(C(=O)OC)c2)ccc1N	?	-6%	2%	4%	21µM*	5%
COc1ccc(N2CCN(C(=O)c3ccc(S(=O)(=O)N4CCCCCC4)cc3)CC2)cc1	i	0%	1%	?	?	-2%
O=C(Sc1ccccc1)c1cccc(Cn2cc(C(F)(F)F)ccc2=O)c1	i	23µM*	18%	?	?	18µM*
Cc1cc(NC(=O)CSc2nc3sc4c(c3c(=O)n2C)CCCC4)no1	i	-3%	17%	19%	i	1%
CCCc1ccc(C(=O)NNc2ccc(F)cc2)cc1	?	7.3µM*	4%	?	i	4.1µM*
Fc1ccc(Nc2nc(N3CCOCC3)c3ccccc3n2)cc1	?	-18%	4%	?	16µM*	-1%
CCc1ccc(OCC(=O)N2c3ccccc3CCc3ccccc32)cc1	?	-1%	?	?	18µM*	-15%
COc1ccc(C=NNC(=S)Nc2ccc(F)cc2)cc1OC	i	-10%	-4%	6%	i	-6%
COc1ccc(NC(=O)c2sc3nc(C)cc(C)c3c2N)c(OC)c1	i	24%	15µM*	?	i	12%
Cc1ccc(-c2nnn3c2nc(Cl)c2ccccc23)cc1	i	0%	?	4.1µM*	i	-7%
COc1cc([N+](=O)[O-])ccc1N/C=C/C(=O)c1cccs1	5.2µM*	?	-2%	23%	3.3µM*	4%[9.24 µM]
CCN(CC)S(=O)(=O)c1ccc(C(=O)Nc2nc3c(Cl)cc(Cl)cc3s2)cc1	21µM*	·	·	·	i	·
Cc1ccccc1OCC(=O)Nc1ccc(N2CCN(C)CC2)c(Cl)c1	i	?	?	15µM*	i	?
SMILES	KB-3-1 cytotox	HT1080 IDH1KD tx	SW480 rerep	MCF10A rerep	KB-V1 MDR tox	HT1080-NT tox
COc1ccc2oc(=O)c(-c3nnc(NCc4ccco4)s3)cc2c1	?	?	8.9µM*	7.3µM*	?	-21%
CCn1cc(C(=O)N2CCN(c3ccccn3)CC2)c2cc(OC)c(OC)cc2c1=O	i	-12%	0%	-2%	16µM*	4%
CC(=O)Nc1ccc(S(=O)(=O)NCc2ccc(C(=O)NCCN(C)Cc3ccccc3)cc2)cc1	i	-10%	·	·	i	-15%
CN1CCN(C(=O)CCN2C(=O)/C(=C\c3ccccc3F)SC2=S)CC1	?	?	?	23µM*	i	-13%
CC(C)(C)c1cc(C(=O)NNc2cc(C(F)(F)F)ccc2Cl)n(Cc2ccccc2)n1	?	?	5%	21µM*	?	?
CNC(=O)c1cc(C(=O)c2ccc(Cl)cc2)c[nH]1	i	15%	8%	7%	i	20%
Cc1ccccc1OCc1nc2ccccc2n1C	i	3%	-65%	12%	i	4%
O=C(CSc1nnc(Cn2nnc3ccccc32)o1)N(Cc1ccc(Cl)cc1)c1ccccc1	13µM*	3.3µM*	3%	-15%	i	-5%
CCN1CCN(c2nc(Nc3ccc(C)c(C)c3)nc(N)c2[N+](=O)[O-])CC1	?	?	1%	2%	?	?
Cc1ccc(NC(=O)CCNC(=O)c2ccc(Br)cc2)cc1S(=O)(=O)N1CCCCCC1	?	-7%	-7%	?	21µM*	-8%
CCOc1ccc(OCCNC(=O)c2oc3ccccc3c2COC)cc1	i	-6%	-5%	?	21µM*	1%
Cc1cc(C(C)(C)C)ccc1OCCOCCN1CCCC1	i	-7%	8%	?	i	-1%
CC1CC(C)CN(C(=O)C(NS(=O)(=O)c2ccc(Br)s2)c2ccccc2)C1 (configuration not stated)	i	?	-97%	16µM*	i	-26%
Cc1oc(-c2cccc(Cl)c2)nc1CN(C)C1CCOC1 (configuration not stated)	i	15%	3%	0%	i	0%
CC(=O)c1cccc(NC(=S)NC(=O)c2ccc(Cl)cc2)c1	i	11%	-3%	0%	?	4%
